# Active and inactive are the calls of the source.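 The calls were made as follows, unless noted: active = GFP response above 150% of the DMSO level; inconclusive = fewer than 70 events counted for a yeast strain; inactive = the rest.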
# Legend:
# [1] = RPL19A-GFP modulators, yeast TOR pathway, confirmation, cell-based, S. cerevisiae, flow cytometry, cherry picks, mother/daughter gates (AID 2270;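 active = GFP response below 50% of the DMSO control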); settings: S. cerevisiae RPL19A-GFP strain, 3 h, at 10 µM, stronger effect = lower value, 100 = same GFP as DMSO wells
# [2] = LAP4-GFP expression modulators in yeast, confirmation, cell-based, cherry picks, flow cytometry, mother/daughter gates (AID 2271;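 active = GFP response above 150% of the DMSO control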;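 also: ratio of sample to DMSO plate mean so 100% equals DMSO level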); settings: S. cerevisiae LAP4-GFP strain, 3 h, at 10 µM, stronger effect = higher value, 100 means same as DMSO control
# [3] = modulators of MEP2-GFP levels in yeast, confirmation, S. cerevisiae, flow cytometry GFP, cherry picks (AID 2272;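 active = GFP response above 150% of the DMSO control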;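 also: ratio of well signal to plate DMSO mean so 100% equals DMSO level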); settings: S. cerevisiae MEP2-GFP strain, 3 h, at 10 µM, stronger effect = higher value
# [4] = AGP1-GFP expression modulators, hit retest, confirmation, cell-based, flow cytometry, S. cerevisiae, cherry picks (AID 2273);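 also: median GFP channel fluorescence over the whole cell population gate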; settings: S. cerevisiae AGP1-GFP strain, 3 h, at 10 µM
# [5] = modulators of CIT2-GFP expression in yeast, confirmation, S. cerevisiae, GFP fusion, cherry picks, mother/daughter gates (AID 2274); settings: S. cerevisiae CIT2-GFP strain, flow cytometry, 3 h, at 10 µM, stronger effect = higher value
# [6] = inhibitors of CD8+ T cell-vesicle binding, pilot screen, LFA-1/ICAM-1 modulator project, MLPCN validation set, flow cytometry (AID 2523;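 active = response below a set limit, under 55% cells CD8-positive and vesicle-bound, and CD8 cells' 90th-percentile brightness under 279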;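 as to vesicle binding response: mean PE anti-B7-1 fluorescence of CD8+ cells relative to row control; 100% = QL9-loaded vesicles with DMSO vehicle in the same plate row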); settings: 2C mouse CD8+ T cells, at 7 µM, stronger effect = lower value; double positive events: measured here: CD8+/vesicle+ event percentage
# [7] = target: Integrin beta-1 (Homo sapiens) + Integrin alpha-4 (Homo sapiens) (UniProt P13612+P05556); experiment: inhibition of HUTS-21 binding to VLA-4, pilot screen, VLA-4 allosteric modulator project, U937 cells, HUTS-21 mAb, flow cytometry, validation set (AID 2674;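 active = inhibition above 50%, about 3 SD of the validation set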;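 also: antibody binding induced by the VLA-4 ligand LDV present at three times its Kd; 0% = LDV ligand with antibody and no compound and 100% = antibody without LDV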); settings: HUTS-21 LIBS mAb binding, at 6.7 µM, stronger effect = higher value, binding induced by LDV ligand
# Sequence of Integrin beta-1 (Homo sapiens) + Integrin alpha-4 (Homo sapiens) (P05556 whole entry, looked up): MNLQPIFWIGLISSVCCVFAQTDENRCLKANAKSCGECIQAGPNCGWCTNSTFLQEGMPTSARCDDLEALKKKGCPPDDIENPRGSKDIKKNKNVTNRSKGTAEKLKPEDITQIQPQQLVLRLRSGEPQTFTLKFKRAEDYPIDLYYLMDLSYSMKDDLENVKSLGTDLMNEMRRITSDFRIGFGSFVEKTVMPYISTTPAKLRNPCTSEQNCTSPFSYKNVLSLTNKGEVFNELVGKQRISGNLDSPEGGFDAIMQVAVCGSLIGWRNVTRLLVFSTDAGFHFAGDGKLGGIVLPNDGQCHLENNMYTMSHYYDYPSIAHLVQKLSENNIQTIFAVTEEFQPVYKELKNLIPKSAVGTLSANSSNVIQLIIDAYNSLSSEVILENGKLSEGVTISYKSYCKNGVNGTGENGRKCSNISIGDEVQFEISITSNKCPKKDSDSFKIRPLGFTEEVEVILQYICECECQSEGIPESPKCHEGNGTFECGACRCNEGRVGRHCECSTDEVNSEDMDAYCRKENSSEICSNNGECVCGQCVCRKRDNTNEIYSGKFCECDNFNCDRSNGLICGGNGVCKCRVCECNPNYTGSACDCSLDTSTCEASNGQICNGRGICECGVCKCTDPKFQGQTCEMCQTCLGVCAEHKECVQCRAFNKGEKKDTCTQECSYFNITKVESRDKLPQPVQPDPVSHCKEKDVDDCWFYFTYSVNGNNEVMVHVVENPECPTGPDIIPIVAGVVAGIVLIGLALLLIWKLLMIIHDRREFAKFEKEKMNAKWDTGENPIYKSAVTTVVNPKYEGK
# Sequence of Integrin beta-1 (Homo sapiens) + Integrin alpha-4 (Homo sapiens) (P13612 whole entry, looked up): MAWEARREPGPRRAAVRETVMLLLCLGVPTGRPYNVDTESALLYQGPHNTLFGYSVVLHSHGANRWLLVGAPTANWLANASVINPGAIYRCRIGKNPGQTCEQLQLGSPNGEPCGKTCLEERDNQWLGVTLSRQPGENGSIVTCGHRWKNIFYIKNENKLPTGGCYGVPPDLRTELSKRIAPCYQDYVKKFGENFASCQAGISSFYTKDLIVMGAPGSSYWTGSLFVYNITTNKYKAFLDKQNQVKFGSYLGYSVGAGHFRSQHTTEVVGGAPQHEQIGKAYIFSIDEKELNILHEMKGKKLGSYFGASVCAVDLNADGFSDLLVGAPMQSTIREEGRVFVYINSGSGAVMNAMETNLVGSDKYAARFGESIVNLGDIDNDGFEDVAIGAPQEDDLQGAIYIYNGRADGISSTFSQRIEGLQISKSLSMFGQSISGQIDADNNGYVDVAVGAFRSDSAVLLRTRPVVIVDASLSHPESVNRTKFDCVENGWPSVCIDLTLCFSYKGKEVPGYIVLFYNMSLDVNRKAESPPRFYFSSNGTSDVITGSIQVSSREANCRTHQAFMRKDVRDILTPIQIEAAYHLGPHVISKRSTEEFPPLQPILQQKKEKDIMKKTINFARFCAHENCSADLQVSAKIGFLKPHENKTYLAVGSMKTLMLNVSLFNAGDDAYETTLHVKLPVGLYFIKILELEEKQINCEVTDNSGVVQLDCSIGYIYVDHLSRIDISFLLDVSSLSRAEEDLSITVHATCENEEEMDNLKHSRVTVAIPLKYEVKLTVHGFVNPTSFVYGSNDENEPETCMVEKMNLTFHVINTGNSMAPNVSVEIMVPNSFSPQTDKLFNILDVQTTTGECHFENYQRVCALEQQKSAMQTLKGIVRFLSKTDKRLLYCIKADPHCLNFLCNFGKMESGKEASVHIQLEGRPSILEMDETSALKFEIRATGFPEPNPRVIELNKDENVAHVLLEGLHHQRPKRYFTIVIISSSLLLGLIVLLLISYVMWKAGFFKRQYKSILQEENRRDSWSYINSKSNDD
# [8] = superoxide lowering in aged yeast cells, pilot screen, validation compound set (AID 2706;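 active = superoxide response below 65% of plate, a cut near 3 SD across the whole screen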;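 also: yeast exposed to compound for one week at 30 degrees C before staining; 100% = mean of all compound wells on the same plate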); settings: S. cerevisiae aging, superoxide DHE fluorescence; at 10 µM, stronger effect = lower value
# [9] = target: Beta-adrenergic receptor kinase 1 (Homo sapiens) (UniProt P25098); experiment: GRK2 binders displacing RNA aptamer, biochemical, validation, human GRK2, bead flow cytometry (AID 488806;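 active = aptamer binding inhibition above 30%, about 3 SD of noise from non-fluorescent compounds; inactive = inhibition at or below 30%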); settings: bead-bound GRK2, FAM-aptamer displacement, at 10 µM, stronger effect = higher value
# Sequence of Beta-adrenergic receptor kinase 1 (Homo sapiens) (P25098 whole entry, looked up): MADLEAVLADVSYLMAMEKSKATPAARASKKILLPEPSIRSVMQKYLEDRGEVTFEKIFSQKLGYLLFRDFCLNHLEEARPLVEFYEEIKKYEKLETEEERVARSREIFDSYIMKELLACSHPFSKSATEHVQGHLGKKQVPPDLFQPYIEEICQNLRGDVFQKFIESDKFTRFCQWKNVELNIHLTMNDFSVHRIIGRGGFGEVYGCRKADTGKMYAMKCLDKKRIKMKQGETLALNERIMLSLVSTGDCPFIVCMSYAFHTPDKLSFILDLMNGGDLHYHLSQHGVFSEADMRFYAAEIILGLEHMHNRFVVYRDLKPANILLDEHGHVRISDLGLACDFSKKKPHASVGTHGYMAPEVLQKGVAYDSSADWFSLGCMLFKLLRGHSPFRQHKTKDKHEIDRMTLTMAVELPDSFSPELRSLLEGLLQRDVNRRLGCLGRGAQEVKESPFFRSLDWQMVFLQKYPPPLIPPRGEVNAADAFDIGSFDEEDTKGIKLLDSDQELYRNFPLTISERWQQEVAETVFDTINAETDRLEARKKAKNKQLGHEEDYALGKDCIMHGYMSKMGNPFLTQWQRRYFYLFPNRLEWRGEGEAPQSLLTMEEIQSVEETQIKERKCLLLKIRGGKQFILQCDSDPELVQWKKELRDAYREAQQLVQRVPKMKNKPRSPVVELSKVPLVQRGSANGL
# [10] = target: AP-2 complex subunit beta (Homo sapiens) (UniProt P63010); experiment: inhibitors of arrestin peptide binding to AP2, pilot screen, biochemical, validation set, GST-AP2 beads, flow cytometry (AID 504541;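 active = inhibition above 54%, about 3 SD of non-fluorescent compounds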;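 also: AP2 carries R879A mutation and is captured from E. coli lysate; bead-bound FITC arrestin peptide fluorescence measuring arrestin peptide binding to AP2; 0% = DMSO wells and 100% = excess unlabeled arrestin peptide control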); settings: FITC arrestin peptide, at 10 µM, stronger effect = higher value, AP2 beta2 appendage fragment, R879A mutant
# Sequence of AP-2 complex subunit beta (Homo sapiens) (P63010 whole entry, looked up, the tested form may be a part, one chain of several): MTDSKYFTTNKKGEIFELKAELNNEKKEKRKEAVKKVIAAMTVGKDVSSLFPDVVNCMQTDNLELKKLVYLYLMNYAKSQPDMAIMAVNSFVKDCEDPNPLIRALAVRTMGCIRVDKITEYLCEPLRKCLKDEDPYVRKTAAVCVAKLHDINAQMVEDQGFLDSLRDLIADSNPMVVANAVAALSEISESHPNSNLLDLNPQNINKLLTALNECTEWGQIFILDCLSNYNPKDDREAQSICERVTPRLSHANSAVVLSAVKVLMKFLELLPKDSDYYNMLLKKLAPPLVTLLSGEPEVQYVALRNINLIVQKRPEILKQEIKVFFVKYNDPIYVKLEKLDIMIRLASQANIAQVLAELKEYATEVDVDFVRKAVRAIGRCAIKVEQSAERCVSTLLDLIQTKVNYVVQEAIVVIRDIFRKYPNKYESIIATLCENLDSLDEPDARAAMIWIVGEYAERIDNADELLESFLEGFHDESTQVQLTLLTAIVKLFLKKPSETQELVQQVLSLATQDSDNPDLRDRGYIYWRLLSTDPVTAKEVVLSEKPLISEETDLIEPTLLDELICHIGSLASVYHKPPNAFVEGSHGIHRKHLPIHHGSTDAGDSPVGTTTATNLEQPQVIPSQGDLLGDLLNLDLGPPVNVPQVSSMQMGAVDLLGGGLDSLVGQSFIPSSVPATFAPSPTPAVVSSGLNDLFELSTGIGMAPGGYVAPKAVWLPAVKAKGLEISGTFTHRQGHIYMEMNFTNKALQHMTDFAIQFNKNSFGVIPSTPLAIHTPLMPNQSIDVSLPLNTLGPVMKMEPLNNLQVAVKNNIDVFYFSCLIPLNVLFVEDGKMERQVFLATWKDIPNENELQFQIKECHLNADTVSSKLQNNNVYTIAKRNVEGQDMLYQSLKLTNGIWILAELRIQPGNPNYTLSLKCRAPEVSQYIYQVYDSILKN
# [11] = yeast V-ATPase proton transport modulators, S. cerevisiae, pHLuorin, HTS validation (AID 504600; in the data active = response above about 15%;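 also: plate controls were DMSO for no effect and reference compound for full effect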); settings: S. cerevisiae pHLuorin cytosolic pH, at 10 µM, stronger effect = higher value
# [12] = tested on: anti-desmoglein-3 scFv antibody binding to human DSG3; experiment: inhibitors of anti-DSG3 scFv binding to DSG3, pilot screen, biochemical, validation compound set, bead-based, flow cytometry (AID 588368;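 active = binding below the plate cutoff, the plate median minus 3 SD, with a reading above zero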;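 also: signal is the median channel fluorescence of bead-bound GFP antibody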); settings: Protein G beads, DSG3-Fc, scFv-GFP binding, at 10 µM, stronger effect = lower value
# [13] = inhibitors of fungal efflux pumps CDR1, CDR2, MDR1, pilot screen, validation compound set, multiplex, phenotypic (AID 588506;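 active = efflux inhibition above 0.42, the validation set average plus 4 SD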;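 also: Nile Red retained in cells so higher fluorescence means more efflux inhibition; 0 = negative control wells and 1 = enniatin B 25 µM full block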); settings: S. cerevisiae pump-expressing triplex, Nile Red efflux flow cytometry; at 10 µM; stronger effect = higher value; the pumps come from Candida albicans
# [14] = target: ATP-binding cassette sub-family B member 6 (Homo sapiens) (UniProt Q9NP58); experiment: ABCB6 transporter inhibitors, pilot screen, K562-ABCB6 cells, flow cytometry, validation set (AID 588550;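 active = inhibition above the screen-wide mean plus 3 SD, about 51%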;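 also: 0% = DMSO wells and 100% = benzethonium chloride 70 µM positive control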); settings: K562-ABCB6 porphyrin accumulation, 1 h, at 10 µM, stronger effect = higher value
# Sequence of ATP-binding cassette sub-family B member 6 (Homo sapiens) (Q9NP58 whole entry, looked up): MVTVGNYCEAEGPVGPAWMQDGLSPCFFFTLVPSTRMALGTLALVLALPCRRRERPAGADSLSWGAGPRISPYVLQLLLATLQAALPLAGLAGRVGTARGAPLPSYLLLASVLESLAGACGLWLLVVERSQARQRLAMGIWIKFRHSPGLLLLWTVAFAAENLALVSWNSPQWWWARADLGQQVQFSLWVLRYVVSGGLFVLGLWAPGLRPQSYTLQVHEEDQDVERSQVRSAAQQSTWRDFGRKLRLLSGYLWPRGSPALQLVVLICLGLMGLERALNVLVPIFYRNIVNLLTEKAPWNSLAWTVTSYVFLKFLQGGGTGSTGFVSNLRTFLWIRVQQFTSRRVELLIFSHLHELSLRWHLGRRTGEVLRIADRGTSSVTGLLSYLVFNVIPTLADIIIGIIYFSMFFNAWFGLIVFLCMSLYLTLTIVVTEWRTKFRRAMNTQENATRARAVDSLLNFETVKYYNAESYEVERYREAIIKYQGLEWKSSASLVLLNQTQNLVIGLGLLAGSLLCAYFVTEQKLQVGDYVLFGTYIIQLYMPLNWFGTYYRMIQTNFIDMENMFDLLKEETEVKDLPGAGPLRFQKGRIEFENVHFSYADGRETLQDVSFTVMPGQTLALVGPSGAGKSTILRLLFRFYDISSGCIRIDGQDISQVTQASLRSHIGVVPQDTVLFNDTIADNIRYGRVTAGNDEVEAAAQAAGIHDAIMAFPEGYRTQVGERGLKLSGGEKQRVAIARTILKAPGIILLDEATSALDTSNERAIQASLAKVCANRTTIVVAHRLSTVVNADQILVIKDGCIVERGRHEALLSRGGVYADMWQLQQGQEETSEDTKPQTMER
# [15] = promoters of myeloid differentiation in arrested cells, primary screen, cell-based, GFP/MAC1 double positive, flow cytometry, validation set (AID 588685;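 active = differentiation response of at least 50%, scaled between solvent and reference control, from cells with both markers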;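 also: compound exposure lasts four days before antibody staining and flow analysis; 0% = DMSO wells and 100% = 5 µM fulvestrant positive control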); settings: ER-HoxA9 marrow cells, stronger effect = higher value, normalized: vehicle 0, fulvestrant 100
# [16] = measured here: daughter cell gate
# [17] = measured here: mother cell gate
# [18] = measured here: mother cell gate response
# [19] = measured here: daughter cell gate response
structure (smiles),measurement,setting,value
Cc1nn2c(NCc3ccccn3)c3c(nc2c1-c1ccccc1)CCC3,GFP response vs DMSO,[1],106% (inactive)
same,GFP response vs DMSO,[1]; [16],85.7%
same,GFP response vs DMSO,[1]; [17],93.7%
same,GFP response relative to DMSO,[2],132% (inactive)
same,GFP response relative to DMSO,[2]; [18],114%
same,GFP response vs DMSO,[3],120% (inactive)
same,"GFP response, % of DMSO",[4],103% (inactive)
same,"GFP response, % of DMSO",[5],100% (inactive)
same,"GFP response, % of DMSO",[5]; [16],95.8%
same,"GFP response, % of DMSO",[5]; [17],85.9%
CCCCn1c(-c2csc3c2CCCC3)n[nH]c1=S,GFP response vs DMSO,[1],91.5% (inactive)
same,GFP response vs DMSO,[1]; [16],88.2%
same,GFP response vs DMSO,[1]; [17],94.1%
same,GFP response relative to DMSO,[2],122% (inactive)
same,GFP response relative to DMSO,[2]; [19],117%
same,GFP response relative to DMSO,[2]; [18],128%
same,GFP response vs DMSO,[3],93.3% (inactive)
same,"GFP response, % of DMSO",[4],95.6% (inactive)
same,"GFP response, % of DMSO",[5],80.6% (inactive)
same,"GFP response, % of DMSO",[5]; [16],77.9%
same,"GFP response, % of DMSO",[5]; [17],80.5%
O=C1/C(=C\c2ccccn2)SC(=S)N1Nc1ncc(C(F)(F)F)cc1Cl,GFP response vs DMSO,[1],99.1% (inactive)
same,GFP response vs DMSO,[1]; [16],98.3%
same,GFP response vs DMSO,[1]; [17],99%
same,GFP response relative to DMSO,[2],98.8% (inactive)
same,GFP response relative to DMSO,[2]; [19],92.2%
same,GFP response relative to DMSO,[2]; [18],99.5%
same,GFP response vs DMSO,[3],102% (inactive)
same,"GFP response, % of DMSO",[4],94.9% (inactive)
same,"GFP response, % of DMSO",[5],95% (inactive)
same,"GFP response, % of DMSO",[5]; [16],94.6%
same,"GFP response, % of DMSO",[5]; [17],93.3%
CCCCC(=O)O[C@]1(C(=O)CO)CC[C@H]2[C@@H]3CCC4=CC(=O)CC[C@]4(C)[C@H]3[C@@H](O)C[C@@]21C,GFP response vs DMSO,[1],96.8% (inactive)
same,GFP response vs DMSO,[1]; [16],96.4%
same,GFP response vs DMSO,[1]; [17],99%
same,GFP response relative to DMSO,[2],101% (inactive)
same,GFP response relative to DMSO,[2]; [19],101%
same,GFP response relative to DMSO,[2]; [18],99.3%
same,GFP response vs DMSO,[3],105% (inactive)
same,"GFP response, % of DMSO",[4],99.3% (inactive)
same,"GFP response, % of DMSO",[5],101% (inactive)
same,"GFP response, % of DMSO",[5]; [16],101%
same,"GFP response, % of DMSO",[5]; [17],101%
same,double positive events,[6],62.4%
same,vesicle binding response,[6],271% (inactive)
same,inhibition,[7],4.42% (inactive)
same,superoxide response (% of plate),[8],83.1% (inactive)
same,aptamer binding inhibition,[9],2% (inactive)
same,inhibition,[10],-7.47% (inactive)
same,response,[11],-1.11% (inactive)
same,binding (% of control),[12],101% (inactive)
same,efflux inhibition (fraction of control),[13],0.1 (inactive)
same,inhibition,[14],9% (inactive)
same,differentiation response,[15],-6.66% (inactive)

# Reference: PubChem BioAssay
